# PMC4336329 (PLoS ONE, 2015)
# Out of some 310,000 compounds screened, about 14,000 (4.5%) showed an effect of 50% or more. Effects have a minus sign here. Shown is part of a subset that was picked to be rich in strong results.
# Molecular target: human ether-à-go-go-related gene (hERG) potassium channel (human, UniProt Q12809)
# Assay: primary screen, population patch clamp on CHO cells stably expressing hERG; higher = less effect of the substance
# 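Further: peak tail current of the secondary pulse compared with the same well before compound.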
# Sequence of human ether-à-go-go-related gene (hERG) potassium channel (Q12809 whole entry, looked up): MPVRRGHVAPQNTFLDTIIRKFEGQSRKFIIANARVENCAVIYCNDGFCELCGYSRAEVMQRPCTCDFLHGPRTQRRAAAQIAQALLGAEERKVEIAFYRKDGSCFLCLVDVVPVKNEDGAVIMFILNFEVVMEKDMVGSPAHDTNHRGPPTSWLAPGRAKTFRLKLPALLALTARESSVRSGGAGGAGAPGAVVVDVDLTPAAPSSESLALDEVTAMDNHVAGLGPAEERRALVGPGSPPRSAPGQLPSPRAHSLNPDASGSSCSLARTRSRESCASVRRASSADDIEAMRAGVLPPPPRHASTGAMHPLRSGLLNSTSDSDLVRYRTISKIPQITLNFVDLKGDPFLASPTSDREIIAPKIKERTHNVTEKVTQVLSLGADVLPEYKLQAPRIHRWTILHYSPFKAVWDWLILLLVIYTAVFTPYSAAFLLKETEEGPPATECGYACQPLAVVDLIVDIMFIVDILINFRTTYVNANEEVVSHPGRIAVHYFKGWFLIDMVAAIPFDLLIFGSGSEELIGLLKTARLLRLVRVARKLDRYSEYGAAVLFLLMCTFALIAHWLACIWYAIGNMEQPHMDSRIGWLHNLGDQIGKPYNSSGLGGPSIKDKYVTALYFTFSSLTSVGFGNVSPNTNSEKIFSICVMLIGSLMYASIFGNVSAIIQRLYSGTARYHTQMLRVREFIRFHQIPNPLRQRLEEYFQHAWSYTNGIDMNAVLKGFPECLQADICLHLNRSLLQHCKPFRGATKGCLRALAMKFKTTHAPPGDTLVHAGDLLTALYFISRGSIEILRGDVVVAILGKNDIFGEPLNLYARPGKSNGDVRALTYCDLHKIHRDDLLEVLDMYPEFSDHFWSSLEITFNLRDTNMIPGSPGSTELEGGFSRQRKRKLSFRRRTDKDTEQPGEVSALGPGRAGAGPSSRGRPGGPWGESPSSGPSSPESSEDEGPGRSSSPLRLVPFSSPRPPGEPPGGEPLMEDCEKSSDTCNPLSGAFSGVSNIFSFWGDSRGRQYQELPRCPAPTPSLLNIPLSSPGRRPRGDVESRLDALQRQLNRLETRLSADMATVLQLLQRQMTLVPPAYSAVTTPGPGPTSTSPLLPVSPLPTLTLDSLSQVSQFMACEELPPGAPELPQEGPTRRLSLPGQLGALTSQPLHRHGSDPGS
row,Compound,"hERG current change (%, negative = inhibition) at 10uM [%]"
1,O=C(Cc1ccc(F)cc1)NC1CCS(=O)(=O)C1 (stereo not drawn),9.36
2,CSc1nnc(NC(=O)c2cccc(S(=O)(=O)N3CCOCC3)c2)s1,-5
3,CCn1cc(C(=O)N2CCCCC2)c(=O)c2cc(S(=O)(=O)N3CCC(C)CC3)ccc21,-18.4
4,CCC1CCCCN1CCCCOc1cccc(Cl)c1.O=C(O)C(=O)O (stereo not drawn),-72
5,CCC(C)(C)n1c(=O)[nH]c2c(c1=O)CCC2,6.59
6,CC1=CC(=O)c2c(O)ccc(O)c2C1=O,-42.6
7,CN(Cc1ccon1)C(=O)C1CCC(=O)N(Cc2ccc(Cl)cc2)C1 (stereo not drawn),-40.9
8,Cn1c(C(=O)OCC(=O)NCc2cccs2)cc2sccc21,3.37
9,O=C(CCCC(=O)N(CC(=O)NC1CCCCC1)Cc1ccccc1)Nc1ccccn1,-6.57
10,CCCc1cc(-n2cnc3ccccc32)n2c(nc3ccccc32)c1C#N,-50.1
11,CC(=O)c1ccc(OCc2cc(C(=O)N(C)Cc3nc4c(C)cccc4[nH]3)no2)cc1,-10.7
12,CCNC(=S)NNC(=O)Cn1c(=O)c2c(ncn2CCOC)n(Cc2ccccc2)c1=O,15.3
13,CCCCN1CCN=C1N(C)C,12
14,COc1ccc(CCN(C)Cc2c(F)cccc2F)cc1OC,-25.6
15,O=C(NCCc1ccc(F)cc1)c1cccs1,10.4
16,O=C1CCNc2c(Cl)cc(Cl)cc21,-2.74
17,CN1CCN(C(=O)c2cc([N+](=O)[O-])cc([N+](=O)[O-])c2)CC1,16.7
18,Cc1cc(C)cc(Nc2cc(C)nc3nc(C)nn23)c1,-14.7
19,COc1ccccc1N1CCN(C(=O)CCCN2C(=O)c3cccc4cccc(c34)C2=O)CC1.Cl,-70.9
20,COc1ccccc1NC(=O)CCN1CCN(Cc2ccccc2)CC1,-22.3

row,Compound,"hERG current change (%, negative = inhibition) at 10uM [%]"
1,CC1CCCN(CCOc2ccc3ccccc3c2Br)C1.O=C(O)C(=O)O (stereo not drawn),-69
2,c1ccc(-c2nc(NCCCN3CCOCC3)c3ccccc3n2)cc1,-34.6
3,COc1ccc(O[C@H]2C=C[C@@H](c3ccccc3)O[C@@H]2CO/N=C(\C)CCN2CCc3nc(-c4ccccc4)c(-c4ccccc4)cc3C2)cc1,6.94
4,CCCCn1c(C)cc2cc(O)ccc21,-16.8
5,CC1CN(C(=O)CS(=O)(=O)Cc2ccccc2)CC(C)O1 (stereo not drawn),17.1
6,Cc1cccc(CNC(=O)c2ccc(NC(=O)C3=CSCCO3)cc2)c1,5.08
7,NC(=O)NC(=O)C(c1ccccc1)N1CCN(S(=O)(=O)Cc2ccccc2)CC1 (stereo not drawn),-18.9
8,COc1ccc(C2c3[nH]c4ccccc4c3CCN2CCCn2cccn2)c(F)c1 (stereo not drawn),-3.85
9,CCN1CCN(c2nc(-c3ccccc3)nc3ccccc23)CC1,-63
10,C/C=C/c1ccc(OCC(O)CN(C)Cc2ccc(SC)cc2)c(OC)c1.O=C(O)C(=O)O (stereo not drawn),-71.2
11,CCOC(=O)N1CCN(Cc2nc(-c3ccccc3)no2)CC1,2
12,Nc1ncc(Br)cc1S(=O)(=O)NCCC(=O)N1CCN(c2ccccc2)CC1,-8.45
13,CCOc1ccc(CN(C)CCc2ccccn2)cc1.O=C(O)C(=O)O,-77.8
14,O=C(OC1CCCCC1)c1cc2ccccc2oc1=O,-32.6
15,C/C(CC(=O)Nc1cccc(Cl)c1C)=N\NC(=O)Cc1csc(N)n1,2.42
16,CSCCC(=O)N(C)CC1CCCN(CCc2cccc(C(F)(F)F)c2)C1 (stereo not drawn),-74.6
17,Cc1ccc(S(=O)(=O)Cc2ccc(C(=O)N3CCCCCC3)o2)cc1,-15.4
18,CCN(Cc1ccncc1)C(=O)c1cc(COc2ccc(OC)cc2Cl)on1,-22.6
19,NC(=S)N1CCCc2ccccc21,-3.03
20,O=C(CCNC(=O)C1CCN(S(=O)(=O)c2ccccc2)CC1)NCc1ccc(Cl)cc1,8.88

row,Compound,"hERG current change (%, negative = inhibition) at 10uM [%]"
1,c1ccc(C(c2ccccc2)c2noc(CN3CCN(CC4CC4)CC3)n2)cc1,-61.6
2,O=C(CSc1ncn[nH]1)Nc1nc(-c2ccccc2)ns1,-7.44
3,COc1ccc(CNCC(O)(c2ccc(Cl)cc2)c2ccc(Cl)cc2)cc1OC,-30.9
4,CCN(CC)CCN(Cc1cc2cc(C)ccc2[nH]c1=O)C(=S)Nc1ccccc1,-50.6
5,O=C(CC1OC(=O)c2ccccc21)Nc1cc(S(=O)(=O)N2CCOCC2)ccc1OCC(F)(F)F (stereo not drawn),-52.2
6,CC(On1nnc2ccccc21)C(=O)N1CCN(Cc2ccccc2)CC1 (stereo not drawn),18.2
7,CCOC(=O)C1=C(COc2ccc(F)cc2Cl)NC(=O)NC1c1cc(C)ccc1C (stereo not drawn),10.6
8,Cc1ccc(NC(=O)C2CCCN(C3=NS(=O)(=O)c4ccccc43)C2)c(O)c1 (stereo not drawn),-33.6
9,CC(=O)Nc1ccc(S(=O)(=O)N2CCCC2)cc1,12.1
10,COc1cc(CNCCCN2CCOCC2)ccc1OCC(=O)NC(C)(C)C.Cl,21
11,CCOC(=O)CN1C(=O)N[C@@H](c2cccs2)C(C(=O)OC)=C1C,-11
12,COc1ccc(/C=C/C(=O)OCC(=O)NCc2ccco2)cc1OC,-72
13,CC(=O)c1ccc(S(=O)(=O)NC2CC(=O)N(c3ccc(Cl)cc3)C2)cc1 (stereo not drawn),-34.8
14,N#CC1=C(SCc2ccccc2)NC(=O)CC1c1ccco1 (stereo not drawn),10.9
15,CC(C)c1nnc(NC(=O)C2CCCN2S(=O)(=O)c2ccc(Cl)cc2)s1 (stereo not drawn),7.71
16,CC1CN(CCOc2cccc(Oc3ccccc3)c2)CC(C)O1.O=C(O)C(=O)O (stereo not drawn),5.01
17,N#Cc1ccccc1NC(=O)c1ccccc1OCC(=O)Nc1ccc2c(c1)oc1ccccc12,16.2
18,O=C(COc1ccc(Cl)cc1)Nc1ccc(CN2CCOCC2)cc1,-39.6
19,Cc1sc2ncn(/N=C/c3ccco3)c(=O)c2c1C,-2.43
20,O=C(Cc1ccccc1)NCCc1cnc[nH]1,17.4
